# In the supplement of paper PMC12669032:
# Unmarked numbers belong to inactive results.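 The calls were made as follows: active = AUC reduced over 20% with Padj below 0.05 in at least 2 of 3 replicates; inactive = otherwise.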
# Columns and labels:
# Experiment in all cases: growth AUC relative to DMSO control (median of replicates) (fraction); higher = more growth (less inhibition), active = hit call of the paper
# Settings in all cases: 20 µM; 24 h
# Coprococcus comes = tested on: Coprococcus comes
# Summary of the method: (§1)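 Three biological replicates, each grown on a separate day, were combined as a median for every value. In each, a gut bacterial monoculture in mGAM started at OD600 0.05 and grew anaerobically at 37 °C with 20 µM compound (1% DMSO), with OD600 read hourly over 24 h. Area under the growth curve was normalised against the plate median of solvent-only wells, or against row and column medians on the industrial chemical plate, after the minimum OD was set to 0.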
# Escherichia coli ED1a = tested on: Escherichia coli ED1a
# Summary of the method: as §1
# Escherichia coli IAI1 = tested on: Escherichia coli IAI1
# Summary of the method: as §1
# Eubacterium rectale = tested on: Eubacterium rectale
# Summary of the method: as §1
# [1] = tested on: Fusobacterium nucleatum subsp. animalis
# Summary of the method: as §1
# Lactobacillus gasseri = tested on: Lactobacillus gasseri
# Summary of the method: as §1
# Lactobacillus paracasei = tested on: Lactobacillus paracasei
# Summary of the method: as §1
# Odoribacter splanchnicus = tested on: Odoribacter splanchnicus
# Summary of the method: as §1
# [2] = tested on: Parabacteroides distasonis
# Summary of the method: as §1
# Parabacteroides merdae = tested on: Parabacteroides merdae
# Summary of the method: as §1
# Roseburia intestinalis = tested on: Roseburia intestinalis
# Summary of the method: as §1
# Streptococcus salivarius = tested on: Streptococcus salivarius
# Summary of the method: as §1
Structure (SMILES),growth AUC (Coprococcus comes),growth AUC (Escherichia coli ED1a),growth AUC (Escherichia coli IAI1),growth AUC (Eubacterium rectale),growth AUC [1],growth AUC (Lactobacillus gasseri),growth AUC (Lactobacillus paracasei),growth AUC (Odoribacter splanchnicus),growth AUC [2],growth AUC (Parabacteroides merdae),growth AUC (Roseburia intestinalis),growth AUC (Streptococcus salivarius)
CN(C)C(=S)SSC(=S)N(C)C,0.833,0.973,0.973,0.83,1.09,0.875,1.02,0.0343 (active),0.928,0.852,0.822,0.956
Clc1ccc(C(c2ccc(Cl)cc2)C(Cl)Cl)cc1,1.01,1.02,0.984,1.01,1.07,0.956,0.994,0.951,1.02,0.918,0.923,0.99
Clc1cccc(C(Cl)(Cl)Cl)n1,1.02,0.974,0.976,1.05,1.01,0.889,1.01,0.964,1,0.967,1,0.959
COC(=O)N(OC)c1ccccc1COc1ccn(-c2ccc(Cl)cc2)n1,0.998,1.02,0.99,1.1,1.19,0.88,0.988,0.881,0.57 (active),0.911,0.945,0.928
CCOC(=O)COc1cc(-c2nn(C)c(OC(F)F)c2Cl)c(F)cc1Cl,0.979,0.995,0.971,1.13,1.12,0.996,1.01,1,1.02,1,0.973,0.993
CCN(CC)C(=O)C(C)Oc1cccc2ccccc12 (stereo not given),1.01,0.979,1.01,0.983,1.02,1.03,0.977,0.96,0.997,1.02,1.08,0.959
COc1ccc(C(c2ccc(OC)cc2)C(Cl)(Cl)Cl)cc1,0.978,1.04,0.967,0.882,1.06,1.13,1.02,1,0.938,0.71,0.987,0.992
O=P(O)(O)CCCl,1.06,1.02,1.02,1.22,1.04,0.975,1.01,1.12,1.01,1,1.03,1.04
CNC(=S)S,1.03,1.02,1.02,1.03,1.08,1.02,1.1,1.05,1.03,1.05,1.1,0.997
O=C1C=CC(=O)C=C1,1.02,1.01,1.01,0.986,0.983,1.04,1,0.975,1.03,1.01,1.08,0.979
O=P(OCCCl)(OCCCl)OCCCl,0.916,0.98,0.963,0.89,0.88,0.98,1.09,0.868,0.989,0.921,0.928,1.03
COP(=S)(OC)Oc1ccc(S(N)(=O)=O)cc1,1.01,0.976,0.999,0.901,0.998,1.06,1.05,1,0.992,1.01,1.03,0.985
OC[C@@H](O)[C@H]1O[C@@H]2O[C@H](C(Cl)(Cl)Cl)O[C@@H]2[C@H]1O (mixture of isomers),0.988,0.99,0.986,1.05,0.83,1.03,0.943,1.06,0.903,0.999,0.967,1.01
C#CCC1=C(C)C(OC(=O)C2C(C=C(C)C)C2(C)C)CC1=O (stereo not given),0.997,1.02,1,1.03,1.06,0.998,1,1.11,0.952,0.946,0.921,0.959
COc1cc(OC)nc(NC(=O)NS(=O)(=O)c2ncccc2C(=O)N(C)C)n1,0.966,1.05,0.972,0.999,1.05,0.93,0.889,1.03,1.02,0.988,1.01,0.975
CCCCN(CCCC)SN(C)C(=O)Oc1cccc2c1OC(C)(C)C2,1.09,0.972,1.01,1.22,1.02,0.884,0.981,1,0.895,0.951,0.942,1
CCc1ccc(C(=O)NN(C(=O)c2cc(C)cc(C)c2)C(C)(C)C)cc1,0.987,1.01,0.999,0.937,0.882,0.98,1.04,0.926,1.03,0.945,0.945,0.952
CCOP(=S)(OCC)Oc1ccc2c(C)c(Cl)c(=O)oc2c1,1,1.02,1.01,1.11,1.01,0.991,0.998,1.01,0.748 (active),0.897,1.01,1
O=C1OCC2C1C1(Cl)C(Cl)=C(Cl)C2(Cl)C1(Cl)Cl (stereo not given),1.01,0.979,1.01,1.07,0.925,0.927,0.991,1.09,1.07,0.987,0.975,0.986
Clc1cccc(Cl)c1Cl,1.01,0.985,0.997,0.982,1,1.02,1.03,1,1,1.01,0.972,1.06
COc1ccc(/C(=C/C(=O)N2CCOCC2)c2ccc(Cl)cc2)cc1OC,0.985,1.01,1.02,1.12,1.06,0.961,1.06,0.823,0.993,0.993,1.06,0.987
O=C(NC(=O)c1c(F)cccc1F)Nc1cc(Cl)c(Oc2ncc(C(F)(F)F)cc2Cl)c(Cl)c1,1.02,1.02,0.991,1.01,1.02,1.16,1.02,1.02,1.02,1.02,1.11,0.98
C#CCN1CC(=O)N(COC(=O)C2C(C=C(C)C)C2(C)C)C1=O (mixture of isomers),0.982,0.991,0.968,0.805,0.945,0.994,0.997,0.958,0.996,0.927,1.04,0.943
Cc1cc(C)nc(NC(=O)NS(=O)(=O)c2ccccc2C(=O)OC2COC2)n1,0.97,0.986,0.983,1.07,1.02,0.884,1.08,1.01,1.02,0.997,0.985,0.909
CCOP(=S)(OCC)Oc1cc(-c2ccccc2)on1,1.03,0.993,0.993,1.05,0.973,0.886,0.964,1.01,0.854,1,0.993,0.995
